# Sm TGR inh – S. mansoni TGR enzyme inhibition | Q962Y6 | purified TGR, DTNB reduction, TNB absorbance 405 nm | Potency, µM (doses to about 114 µM), for inactives: at the highest dose activity change, negative = inhibition, hits mostly inhibitors | 360,000 compounds, 3% hits; further: potency means the concentration at half of the fitted maximal effect; nearly all actives have a fitted effect of over 60% in size
#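 Kinetic colorimetric format: TGR-catalysed, NADPH-driven DTNB reduction monitored via TNB absorbance. Enzyme dispensed at 20 nM; compound exposure 15 min at room temperature before reaction start.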
# Pf growth 96h – P. falciparum growth inhibition at 96 hour, primary screen for plastid delayed-death inhibitors; 320,000 compounds, 6.9% hits; AID 504834; P. falciparum luciferase reporter growth, 96 h; Potency, µM (doses to about 28.7 µM), without a hit: top-dose activity change, negative = inhibition, usual class: inhibitors; further: potency means the concentration at half of the fitted maximal effect
#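 96 h incubation, 37 C, 5% CO2, of luciferase-reporter P. falciparum-infected RBCs (2% hematocrit, 0.05% parasitemia final) with test compounds; endpoint luminescence.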
# Giardia FBPA inh – blocks Giardia fructose-bisphosphate aldolase activity. 290,000 compounds, 0.71% hits. A8B2U2. purified Giardia FBPA. AID 2451. Potency, µM (top dose mostly 59.6 µM), without a hit: at the highest dose activity, negative = inhibition, hits mostly inhibitors; further: potency means the concentration at half of the fitted maximal effect; nearly all actives have a fitted effect of over 55% in size
# Target sequence (A8B2U2 whole entry, looked up): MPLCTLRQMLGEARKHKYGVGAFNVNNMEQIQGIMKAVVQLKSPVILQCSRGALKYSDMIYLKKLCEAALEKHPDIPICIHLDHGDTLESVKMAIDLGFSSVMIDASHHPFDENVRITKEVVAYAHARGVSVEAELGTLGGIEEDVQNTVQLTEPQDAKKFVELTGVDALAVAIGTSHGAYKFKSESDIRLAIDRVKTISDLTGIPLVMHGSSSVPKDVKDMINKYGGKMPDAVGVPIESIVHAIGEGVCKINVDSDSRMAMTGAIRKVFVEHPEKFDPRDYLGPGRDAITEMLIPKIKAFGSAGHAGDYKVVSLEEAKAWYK
#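 40 nM FBPA preincubated 10 min at RT with compound (up to 57.5 uM final), then substrate plus GAPDH/TPI/NAD/arsenate coupling and diaphorase/resazurin added. Fluorescence read after 20 min at RT, 525/598 nm.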
# HCMV inh – blocks human cytomegalovirus replication; HFF cells, HCMV-luciferase reporter, 72 h; active compounds read low; activity change, negative = inhibition, % at 57.5 µM; 410,000 compounds, 4.5% hits; AID 1259415; in the data active means activity change below about -60%; inconclusive means no clear call, values can overlap the other calls; inactive means above about -39%
#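 Luciferase read-out from HCMV-luciferase-infected HFFs (MOI 1 PFU/cell) 72 h post infection at 37C; compounds added after 16 h cell attachment; activity normalized between buffer-only basal and Salinomycin (10uM) inhibitor controls.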
# Pf growth 48h – P. falciparum growth inhibition at 48 hours (one generation) | P. falciparum luciferase growth in erythrocytes, 48 h | Potency, µM (top dose mostly 28.7 µM), for the others: at the top dose activity change, negative = inhibition, hits mostly inhibitors | 310,000 compounds, 5.9% hits | AID 504832; further: potency means the concentration at half of the fitted maximal effect
#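 Luminescence readout; reporter = integrated firefly luciferase in P. falciparum. RBC culture at 2% hematocrit, 0.1% parasitemia final, 37 C/5% CO2; decreased signal taken as growth inhibition.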
# Starred values were filed as active, the others as inactive; ? = inconclusive; . = no result shown; [ ] = another dose, or the depositor's remark. Shown are actives, neighbours in structure and some others; about 14% of the full set was active somewhere. Unless noted, the call rests on the fitted dose curve; in most records, active means well fitted curve in the direction sought with a large enough effect; inconclusive means small, poorly fitted or top-dose-only effect, or another doubt; inactive means no such curve, though single readings can be large; an effect the other way counts as inactive or inconclusive. On the % scale 0 is the no-effect control and ±100 the full control effect.
SMILES,Sm TGR inh,Pf growth 96h,Giardia FBPA inh,HCMV inh,Pf growth 48h
CCc1ccc(NC(=O)CSc2nc3c(sc4ccccc43)c(=O)n2CCN(CC)CC)cc1,7%,.,.,-60*,.
O=C(CCc1nnc2ccc(NCc3ccco3)nn12)N1CCN(c2ccccc2F)CC1,?,9.3µM*,.,-27,-5%
O=C(NCC1COc2ccccc2O1)c1ccc(Cl)c(S(=O)(=O)N2CCCC2)c1 (stereo not drawn),-2%,9.3µM*,.,-69*,9.3µM*
O=C(OCC(=O)N1CCc2ccccc21)[C@@H]1CC(O)CN1S(=O)(=O)c1ccc(Cl)cc1 (stereo partly drawn),.,.,.,-34,.
CCN(c1cccc(C)c1)c1nc2ccsc2c(=O)s1,-8%,8.3µM*,5%,58,8%
O=C(Nc1ccc(OCc2cc(=O)n3c4c(sc3n2)CCCC4)cc1)c1cccc(F)c1,-8%,.,.,-1,.
c1ccc2c(c1)Nc1ccncc1S2,10%,?,?,-71*,15µM*
O=C(O)C1C2C=CC(O2)C1C(=O)Nc1ccc(S(=O)(=O)N2CCc3ccccc32)cc1 (stereo not drawn),14µM*,-9%,29%,-27,0%
CCN(CC)CC#CCOC(=O)[C@@](O)(c1ccccc1)C1CCCCC1,.,12µM*,3%[21.7 µM],.,?
COc1ccc(N2CCN(Cc3nc4sc(C)c(C)c4c(=O)[nH]3)CC2)cc1,1%,0%,-7%,98,7%
O=C1COc2ccc(C(=O)COC(=O)c3ccc([N+](=O)[O-])cc3Cl)cc2N1,40µM*,5%,.,-6,10%
O=C(OCCN1CCCC1)C1(c2ccccc2)CCCC1,-4%,0.74µM*,-9%,12,1%
Cc1ccc(N2CCN(C(=O)Nc3cn(CC(C)C)c(=O)c4ccccc34)CC2)c(C)c1,-2%,.,.,-16,.
COc1ccc(C(=O)C2CCCN(Cc3cccc(C)n3)C2)c(OC)c1 (stereo not drawn),-9%,1µM*,-11%,-33,1.5µM*
COc1ccc(C(=O)C2CCCN(Cc3cnc(N4CCOCC4)s3)C2)cc1F (stereo not drawn),-2%,1%,0%,5,-6%
CN(C)S(=O)(=O)c1cccc(NC(=O)c2ccc(Sc3nncn3C)c([N+](=O)[O-])c2)c1,-6%,?,-18%,-38,?
CC(=O)Nc1ccc(S(=O)(=O)NCCC(=O)N2CCC(Cc3ccccc3)CC2)cc1,-2%,5.2µM*,.,0,?
CC(C)C[C@H]1COc2cc(NCCO)ccc2S(=O)(=O)N1,.,.,.,0,.
COC(=O)C1=C(c2ccc(F)cc2F)C[C@@H]2CC[C@H]1N2C(=O)NCc1ccc2c(c1)OCO2,-2%,?,.,14,?
CCc1ccccc1N(C)C(=O)c1nn(-c2ccc(OC)cc2)c(=O)c2c1c1ccccc1n2C,0%,.,.,12,.
CC(C)C[C@H]1C(=O)N2CCC[C@H]2[C@]2(O)O[C@](NC(=O)[C@@H]3C=C4c5cccc6[nH]cc(c56)C[C@H]4N(C)C3)(C(C)C)C(=O)N12,5.6µM*,3.7µM*,.,.,2.9µM*
COc1ccc(CN2CCCC(N3CCN(c4cccc(Cl)c4)CC3)C2)cc1OC (stereo not drawn),-2%,9.3µM*,4%,19,?
CN(C)c1ccc(CNC(=O)C2CCN(S(=O)(=O)c3cn(C)cn3)CC2)cc1,-2%,.,.,-23,.
Cc1ccc(-n2c(-c3cccs3)nc3nc4ccccc4nc32)cc1,5%,2.9µM*,4%,-63*,1%
CCc1c(C)nc2nncn2c1NCc1ccc(Cl)cc1,4%,.,.,-69*,.
SMILES,Sm TGR inh,Pf growth 96h,Giardia FBPA inh,HCMV inh,Pf growth 48h
O=c1[nH][nH]c(C(F)(F)F)c1C=NCc1cccs1,-3%,?,0%,-65*,?
C=Cn1c(C(=O)O)cc(CC)c1-c1ccccc1,0%,1.5µM*,10%,6,8%
Cc1ccc(CNc2nc(-c3ccco3)nn2C(=O)c2ccccc2[N+](=O)[O-])cc1,-8%,.,.,81,.
COC(=O)C1=C(c2ccc(OC)c(OC)c2)C[C@@H]2CC[C@H]1N2C(=O)NCc1cc(C)oc1C(F)(F)F,1%,?,.,1,9.3µM*
COc1ccc(-c2nnc(SCC(=O)N(C)C3CCCCC3)o2)cc1OC,3%,.,.,3,.
O=c1c(S(=O)(=O)c2ccccc2)cn(Cc2ccc(F)cc2)c2cc(N3CCCC3)c(F)cc12,0%,.,.,-4,.
COc1ccc(/C=N/Nc2nc(-c3ccc(C)cc3)c(NC(C)=O)s2)cc1OC,-8%,1.2µM*,-17%,-20,1.2µM*
O=C(NCC1CCCO1)c1ccc2c(c1)N(Cc1ccccc1)C(=O)CS2 (stereo not drawn),-11%,10%,3%,-74*,15%
Cc1nn(CCCC(=O)Nc2cc(C(F)(F)F)ccc2Cl)c(=O)c2c1sc1ccccc12,5%,.,.,22,.
CCOc1cc(/C=N/NS(=O)(=O)c2ccccc2)ccc1OS(=O)(=O)c1ccc(C)cc1,-2%,?,6%,19,.
COc1cc(/C=N/NC(=O)c2cc(C)oc2C)cc(OC)c1OC,-18%,-16%,4%,24,-71%
Cc1cc(O)ccc1N/C=C1\CCCC1=O,?,?,8.9µM*,-14,53%
Cc1cc(CN(Nc2ccccc2)c2ccccc2)cc(C)n1,.,.,.,-18,.
Cc1ccc(S(=O)(=O)Nc2ccc3c(c2)OCCO3)cc1,6%,7%,-4%,15,-2%
OC(c1ccc(-c2ccccc2)cc1)c1ncc(-c2ccccc2)[nH]1 (stereo not drawn),.,.,.,-16,.
O=C(NC(=O)c1cc([N+](=O)[O-])ccc1Cl)C1=C(N2CCCC2)COC1=O,.,.,.,-25,.
CCOC(=O)c1c(C)n(C)c2ccc(OC)c(NC(=O)CN3CCN(Cc4ccccc4)CC3)c12,11%,26%,0%,9,10µM*
NC(=O)CC1NC(=O)c2cc([N+](=O)[O-])cc(I)c2OCCC(C(N)=O)NC(=O)[C@@H]2CCCN2C1=O (stereo partly drawn),0%,0%,0%,3,-3%
CCOC(=O)N1CCN(Cc2cccs2)CC1,9%,-9%,1%,22,21%
Cc1ccc2[nH]c(C(=O)O)c(-c3ccccc3)c2c1,3%,7.4µM*,24%,41,7%
CC1=C(/C=C/C(C)=C/C=C/C(C)=C/C(=O)Nc2ccc(O)cc2)C(C)(C)CCC1,-5%,?,-6%,-77*,12µM*
COc1cc(C(=O)OCC(=O)NC2CCCCCC2)ccc1OCC(C)C,4%,4%,.,9,-19%
COc1ccc(-n2cnc(=S)[nH]c2=S)cc1,.,.,.,48,.
CCNc1ncc2nc(-c3cn(C)c4ccccc34)c(=O)n(-c3ccccc3)c2n1,.,.,-7%,.,.
O=C(CN1CCN(c2ccccn2)CC1)N1c2ccccc2Sc2ccc(C(F)(F)F)cc21,-1%,.,-24%,-3,4.7µM*
O=c1[nH]cnc2nn(C3OC(CO)C(O)C3O)nc12 (stereo not drawn),.,.,.,64,.
O=C(c1ccccc1)c1ccc(C(=O)N2CCN(c3ccccc3O)CC2)cc1,.,.,.,-65*,.
CCOc1cc(/C=N\Nc2nc(-c3ccc(C)cc3)c(NC(C)=O)s2)ccc1O,-7%,?,-21%,38,8.3µM*
CC1(C)CC(=O)C(/C=N/c2ccccn2)=C(O)C1,-1%,-38%,12%,26,-10%
O=C1c2ccccc2C(=O)N1CCC(=O)N1CCc2ccccc21,.,.,.,80,.

# Source: PubChem BioAssay
